The nature of assay [1]: A CellTox Green Cytotoxicity Assay to monitor cytotoxicity in HEK293 cells - 40 hour (AID 1224871). Note: nearly all actives have a fitted effect of over 45% in size. Note: potency is the fitted concentration of half-maximal effect. The method, boiled down: (§1)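 Read-out: fluorescence of a cell-impermeant cyanine dye staining DNA of dead cells, proportional to cytotoxicity. HEK293, 600 cells/well with reagent, compound (23 nL DMSO) added after 5 h; reads at 0, 8, 16, 24, 32, 40 h.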
Assay [2] is described as follows: qHTS RealTime-Glo MT Cell Viability Assay in HEK293 cells - 16 hour (AID 1224872). Note: top concentration of the series differs between compounds; nearly all actives have a fitted effect of over 50% in size. The method, boiled down:
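HEK293 cells were seeded at 600 cells/well together with NanoLuc luciferase and cell-permeant prosubstrate, preincubated 5 h at 37 C/5% CO2, then given compound in DMSO by pintool. Luminescence from viable-cell prosubstrate reduction was read repeatedly over 40 h.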
Background: qHTS replaces the single test concentration by a dilution series.

Assay [3] can be described thus: qHTS RealTime-Glo MT Cell Viability Assay in HepG2 cells - 8 hour (AID 1224873). Note: nearly all actives have a fitted effect of over 55% in size. The method, boiled down: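 Real-time viability: cells seeded at 600 per well together with NanoLuc and cell-permeant prosubstrate, compounds added after 5 h incubation. Luminescence tracked at 0, 8, 16, 24, 32 and 40 h of exposure.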
Assay [4] is described as follows: qHTS RealTime-Glo MT Cell Viability Assay in HEK293 cells - 40 hour (AID 1224874). Note: nearly all actives have a fitted effect of over 50% in size. Note: potency is the fitted concentration of half-maximal effect. The settings on record: RealTime-Glo luminescence; max response: active compounds read low. The method, boiled down: (§2)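 Luminescence readout at each listed time point; HEK293, 600 cells/well, RealTime-Glo MT reagent added with cells; compounds pinned (23 nL in DMSO) after 5 h at 37 C; continuous culture at 37 C.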

Assay [5] in a line: A CellTox Green Cytotoxicity Assay to monitor cytotoxicity in HEK293 cells - 24 hour (AID 1224875). Note: nearly all actives have a fitted effect of over 45% in size. Note: potency is the fitted concentration of half-maximal effect. The method, boiled down:
as §1

The nature of assay [6]: A CellTox Green Cytotoxicity Assay to monitor cytotoxicity in HepG2 cells - 16 hour (AID 1224876). Note: nearly all actives have a fitted effect of over 45% in size. Note: potency is the fitted concentration of half-maximal effect. The method, boiled down:
(§3)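 HepG2, 600 cells/well premixed w/ CellTox Green; 5 h settle, 37 C/5% CO2; pintool cpd add (DMSO); 37 C, 40 h; fluorescence read at 0, 8, 16, 24, 32, 40 h.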

A short description of assay [7]: qHTS RealTime-Glo MT Cell Viability Assay in HepG2 cells - 32 hour (AID 1224877). Note: nearly all actives have a fitted effect of over 55% in size. The method, boiled down:
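HepG2 cells were seeded at 600 cells/well together with NanoLuc luciferase and a cell-permeant prosubstrate, preincubated 5 h at 37 C/5% CO2, then pin-dosed with compounds in DMSO. Nonlytic luminescence from viable cells was read at each time point.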

Assay [8] in a line: A CellTox Green Cytotoxicity Assay to monitor cytotoxicity in HepG2 cells - 24 hour (AID 1224878). Note: nearly all actives have a fitted effect of over 45% in size. Note: potency is the fitted concentration of half-maximal effect. The method, boiled down:
as §3

A short description of assay [9]: A CellTox Green Cytotoxicity Assay to monitor cytotoxicity in HepG2 cells - 40 hour (AID 1224879). Note: nearly all actives have a fitted effect of over 40% in size. Note: potency is the fitted concentration of half-maximal effect. The method, boiled down: as §3
The nature of assay [10]: qHTS RealTime-Glo MT Cell Viability Assay in HEK293 cells - 0 hour (AID 1224880). The method, boiled down:
as §2

Several values for one entry are separate records, joined by “and”; a condition that tells them apart may be missing. Equal values may be shown once. Inconclusive results are not listed. More than one record can exist for a structure, and the calls need not agree. Unmarked numbers belong to inactive results. Activity calls are given as the source filed them. Calls come from the whole dose curve; as a rule, active = well fitted curve in the direction sought with a large enough effect in the repeat runs; inconclusive = weak or mixed curves; inactive = no such curve, though single readings can be large; an effect the other way counts as inactive or inconclusive.
% is set by controls: 0 for no effect and ±100 for the full control effect.

`O=S(=O)(c1ccccc1)c1ccccc1`: the Potency result in assay [1], in assay [2], in assay [3], in [5], in [6] and in assay [7] was “inactive” throughout. For the same compound, the Potency entry in assay [8] and in [9] was “inactive” each time. Moreover, in [4], the max response was 1.49%.
Consider `O=C(Cc1ccccc1)c1ccccc1`, for which the Potency result in assay [1], in assay [2], in assay [3], in assay [5], in [6] and in [7] was “inactive” in each case. Besides, the Potency result in [8] and in assay [9] was “inactive” in each case. Besides, the max response in [4] is 4.41%. Also, the compound was classed as inactive in [10].
For `C[C@H](N)[C@H](O)c1ccc(O)c(O)c1`, the Potency was 10.7 µM (active) in [1]; 19 µM (active) in [5]; 23.9 µM (active) in assay [6]; 23.9 µM (active) in [8]; 23.9 µM (active) in assay [9]. The Potency entry in assay [2], in [3] and in assay [7] was “inactive” in each case. Also, the max response in assay [4] is -2.61%. Also, the result in assay [10] was inactive.
For the compound `O=C(Cl)OCCOCCOC(=O)Cl`, the Potency entry in assay [1], in assay [2], in assay [3], in assay [5], in assay [6] and in assay [7] was “inactive” each time. In assay [8], the Potency entry was “inactive”. Also, in [4], the max response is 3.34%.
`C=CC(=O)OCC`: the Potency result in [1], in [2], in assay [3], in assay [5], in [6] and in [7] was “inactive” in each case. Also, the Potency entry in assay [8] and in assay [9] was “inactive” in each case. Moreover, in assay [4], the max response is -11.3%.
With `O=C(O)C(O)C(O)C(=O)O` (configuration not stated), the Potency entry in [1], in assay [2], in [3], in [5], in assay [6] and in assay [7] was “inactive” in each case. Further, the Potency entry in [8] and in assay [9] was “inactive” each time. Moreover, the max response in [4] is -0.119%.
On to `CCCCC(CC)COC(=O)c1c(Br)c(Br)c(Br)c(Br)c1C(=O)OCC(CC)CCCC` (configuration not stated), for which the Potency result in assay [1], in assay [2], in [3], in [5], in [6] and in assay [7] was “inactive” throughout. Also, the Potency result in [8] is “inactive”. Also, the max response in [4] was -1.1%.
`FC(F)OC(F)(F)C(F)Cl` (configuration not stated): the Potency entry in assay [1], in assay [2], in [3], in [5] and in [6] was “inactive” in each case. Further, the max response in assay [4] is 8.01%.
With `O=C(Cc1ccccc1)OCCc1ccccc1`, the Potency entry in [1], in assay [2], in assay [3], in assay [5], in [6] and in [7] was “inactive” in each case. Moreover, the Potency result in assay [8] and in assay [9] was “inactive” in each case. For the same compound, the max response in assay [4] was 2.91%.
`O=C(O)c1cc(Cl)ccc1Cl`: the Potency entry in assay [1], in assay [2], in assay [3], in assay [5], in assay [6] and in assay [7] was “inactive” in each case. Further, the Potency entry in assay [8] and in assay [9] was “inactive” throughout. Moreover, the max response in assay [4] is 8.52%. Moreover, the compound was classed as inactive in [10].
For the compound `C[N+]1(CCF)[C@@H]2CC[C@H]1CC(OC(=O)C(O)(c1ccccc1)c1ccccc1)C2` (some centres not stated), the Potency entry in assay [1], in assay [2], in assay [3], in assay [5], in assay [6] and in assay [7] was “inactive” throughout. The Potency result in [8] and in assay [9] was “inactive” throughout. For the same compound, in assay [4], the max response is 2.19%.
Consider `CCCC[N+]1(C)[C@@H]2CC(OC(=O)[C@H](CO)c3ccccc3)C[C@H]1[C@@H]1O[C@@H]12` (some centres not stated), for which the Potency result in [1], in assay [2], in assay [3], in assay [5], in assay [6] and in [7] was “inactive” each time. The Potency result in assay [8] and in [9] was “inactive” throughout. In addition, the max response in [4] is 2.06%.
Turning to `CN1CC[C@]23c4c5ccc(O)c4O[C@H]2[C@@H](O)CC[C@H]3[C@H]1C5`, the Potency result in assay [1], in assay [2], in assay [3], in assay [5], in assay [6] and in assay [7] was “inactive” throughout. For the same compound, the Potency result in assay [8] and in [9] was “inactive” each time. Besides, the max response in [4] is -1.3%.
As for `CCN(C(C)=O)c1cccc(-c2ccnc3c(C#N)cnn23)c1`, the Potency entry in assay [1], in assay [2], in assay [3], in [5], in [6] and in assay [7] was “inactive” throughout. The Potency result in assay [8] is “inactive”. Also, the max response in assay [4] is -13.6%.
As for `CON(C)C(=O)Nc1ccc(Cl)cc1`, the Potency entry in assay [1], in assay [2], in assay [3], in [5], in [6] and in [7] was “inactive” throughout. Further, in assay [8], the Potency result was “inactive”. Further, the max response in [4] is -13.1%.
For the compound `O=[N+]([O-])O[C@H]1CO[C@H]2[C@@H]1OC[C@H]2O[N+](=O)[O-]`, the Potency result in assay [1], in assay [2], in assay [3], in [5], in [6] and in assay [7] was “inactive” in each case. Moreover, the Potency entry in assay [8] and in assay [9] was “inactive” in each case. For the same compound, the max response in assay [4] is 6.05%. The call in [10] was inactive.
For the compound `C[N+]1(CCC(C(N)=O)(c2ccccc2)c2ccccc2)CCCCC1`, the Potency result in assay [1], in assay [2], in assay [3], in assay [5], in [6] and in assay [7] was “inactive” each time. In addition, the Potency result in assay [8] and in [9] was “inactive” each time. Further, in [4], the max response was 0.771%. In addition, the result in assay [10] was inactive.
On to `C=C(C)C(=O)OCCCCOC(=O)C(=C)C`, for which the Potency result in assay [1], in assay [2], in assay [3], in [5], in assay [6] and in [7] was “inactive” throughout. Also, the Potency entry in assay [8] and in assay [9] was “inactive” in each case. The max response in [4] was 5.43%. Further, in assay [10], the compound was called inactive.
As to `SCc1ccccc1`, the Potency result in [1], in [2], in [3], in assay [5], in assay [6] and in [7] was “inactive” in each case. Moreover, the Potency result in [8] and in [9] was “inactive” in each case. Also, the max response in [4] is 5.57%. In assay [10], the compound was classed as inactive.
With `CC(=O)NNc1ccccc1`, the Potency result in assay [1], in assay [2], in [3], in [5], in assay [6] and in [7] was “inactive” each time. Besides, the Potency result in assay [8] and in [9] was “inactive” each time. Moreover, the max response in [4] is 2.64%.
As to `CC1(C)[C@H](C(=O)O[C@H](C#N)c2cccc(Oc3ccccc3)c2)[C@@H]1C=C(Br)Br`, the Potency result in assay [1], in assay [2], in assay [3], in [5], in assay [6] and in assay [7] was “inactive” in each case. In addition, the Potency entry in assay [8] and in [9] was “inactive” each time. Besides, the max response in [4] is -8.94% and -16.3%.
Regarding `CNC(=O)Oc1cccc(N=CN(C)C)c1`, the Potency result in assay [1], in assay [2], in assay [3], in assay [5], in assay [6] and in assay [7] was “inactive” each time. For the same compound, the Potency entry in assay [8] and in assay [9] was “inactive” throughout. The max response in assay [4] is 7.04%.
For the compound `O=C(O)COc1cc(Cl)c(Cl)cc1Cl`, the Potency result in assay [1], in assay [2], in [3], in assay [5], in assay [6] and in [8] was “inactive” throughout. The Potency entry in [9] is “inactive”. For the same compound, in [4], the Potency is 15.5 µM (active). The max response in assay [4] is 6.38%. Besides, the compound was classed as inactive in assay [10].
Consider `c1ccc2sc(SNC3CCCCC3)nc2c1`, for which the Potency entry in [1], in assay [2], in assay [3], in assay [5], in assay [6] and in assay [7] was “inactive” in each case. Moreover, the Potency result in [8] and in [9] was “inactive” throughout. Besides, in assay [4], the max response is -0.932% and 2.76%.
